Reference: PubChem BioAssay
Active and inactive are the calls of the source.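 The calls were made as follows, unless noted: active = compound raises GLP1 secretion from the human gut endocrine cells, with no numeric limit stated; inactive = the rest.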

Experiments:
[1] = stimulators of nuclear beta-catenin in C2C12, primary screen, imaging, WNT3A-conditioned medium, mouse C2C12, NPC library (AID 1117326; in the data active = nuclear beta-catenin stimulation mostly above about 4.2%, no sharp cut-off; inactive = mostly below about 10%; also: reference of the scale not given here); conditions: stronger effect = higher value
[2] = stimulators of insulin release from INS-1E, primary screen, cell-based, 5 mM glucose, NPC library (AID 1117329;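 active = compound raises insulin release from rat beta cells at 5 mM glucose, no numeric limit stated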; also: reference of the scale not given here); conditions: rat INS-1E insulin secretion, at 10 µM, stronger effect = higher value
[3] = growth inhibition of GSK3B-pretreated HCT116 cells – cell-based, CellTiter-Glo, 0.2 to 20 µM (AID 1117336;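 active = compounds lowering colon cancer cell viability after pretreatment blocking the GSK3B kinase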); conditions: HCT116 viability after GSK3B inhibitor, at 20 µM, stronger effect = higher value
[4] = inhibition of endothelial tube formation, primary screen, imaging, VEGF stimulated, CD31 staining, tube area, NPC library (AID 1117340;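 active = compound that reduces growth-factor-driven endothelial tube area in a mixed cell culture, no cutoff stated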); conditions: VEGF-stimulated ADSC/ECFC co-culture, at 10 µM, stronger effect = higher value
[5] = glucagon-like peptide 1 release enhancers, primary assay, NCI-H716 cell line, NPC library (AID 1117341); conditions: NCI-H716 cells, at 10 µM, stronger effect = higher value; also: reference of the scale not given here
[6] = HCT116 colon cancer cell growth inhibition, primary screen, CellTiter-Glo luminescence, NPC library (AID 1117342;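 active = compounds that lower survival of HCT116 colon cancer cells in the luminescence readout, no numeric limit stated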); conditions: at 20 µM (top of the series)
[7] = CellTiter-Glo luminescent readout of SW480 viability loss, NPC library primary (AID 1117343;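 active = compounds that lower viability of the colon cancer cells in the luminescence readout, with no numeric limit stated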); conditions: CellTiter-Glo luminescence; at 20 µM (top of the series)
[8] = decreased DLD-1 cellular survival, CellTiter-Glo luminescent readout, NPC compound collection, primary HTS (AID 1117346;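 active = compounds that lower survival of DLD-1 colon cancer cells in the luminescence readout, no cutoff given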); conditions: DLD-1 viability, CellTiter-Glo luminescence; at 20 µM (top of the series)

| Compound | nuclear beta-catenin stimulation ([1]; at 10 µM) | nuclear beta-catenin stimulation ([1]; stimulation, at 2 µM) [%] | insulin secretion stimulation [2] | viability decrease [3] | tube area decrease [4] | GLP1 secretion stimulation [5] | inhibition of viability [6] | viability decrease (inhibition) [7] | viability decrease (inhibition) [8] |
| --- | --- | --- | --- | --- | --- | --- | --- | --- | --- |
| CCCC(=O)OC[C@@H](OC(=O)CCC)[C@@H](OC(=O)CCC)[C@H](Cn1c2nc(=O)[nH]c(=O)c-2nc2cc(C)c(C)cc21)OC(=O)CCC | -0.4% (inactive) | 2.2 | 1.9% (inactive) | 39.1% (inactive) | 14.1% (inactive) | 2.6% (inactive) | 11.7% (inactive) | 25.5% (inactive) | 24.5% (inactive) |
| CC(CC1c2ccccc2CCc2ccccc21)CN(C)C (centres undefined) | -1% (inactive) | 0.4 | 29.8% (active) | 34.8% (inactive) | 9.8% (inactive) | -1.9% (inactive) | 44.4% (active) | 84.4% (active) | 87.7% (active) |
| COC(=O)c1cc(Cl)ccc1NS(=O)(=O)C(F)(F)F | -1.2% (inactive) | -1.2 | 1.8% (inactive) | 17.5% (inactive) | -6.9% (inactive) | -0.4% (inactive) | 8.93% (inactive) | 30.2% (inactive) | -4.9% (inactive) |
| O=C1CCC(=O)N1CO | -2.4% (inactive) | -0.7 | 3.1% (inactive) | -0.6% (inactive) | -5.1% (inactive) | -1.4% (inactive) | 1.8% (inactive) | 9.6% (inactive) | -2.7% (inactive) |
| CN(C)CCOC(c1ccccc1)c1ccc(Br)cc1 (centres undefined) | 4.6% (inactive) | 5.4 | 95% (active) | -92.2% (inactive) | -4.6% (inactive) | 12.6% (inactive) | 29.9% (inactive) | 55.5% (active) | 5.7% (inactive) |
| Cc1c(C)c2c(c(C)c1OC(=O)CCC(=O)OCCO)CC[C@@](C)(CCC[C@H](C)CCC[C@H](C)CCCC(C)C)O2 | 0% (inactive) | -0.6 | 0.25% (inactive) | 116% (active) | 17.4% (inactive) | 23% (active) | 122% (active) | 157% (active) | 101% (active) |
| CC(=O)N/N=C/c1ccc([N+](=O)[O-])o1 | 9.9% (inactive) | -0.2 | -3.3% (inactive) | 16.4% (inactive) | 20.9% (inactive) | 5.7% (inactive) | 9% (inactive) | 104% (active) | 80.5% (active) |
| O=C(CO)[C@@H](O)[C@H](O)[C@@H](O)C(=O)O | -2.6% (inactive) | -0.9 | 0.7% (inactive) | -2.4% (inactive) | -0.1% (inactive) | -5.4% (inactive) | 2.2% (inactive) | 0.3% (inactive) | -3.1% (inactive) |
| O=C(CCN1CCC(c2ccccc2)C1)c1ccc2c(c1)OCCO2 (centres undefined) | 12.8% (inactive) | 0.5 | 0% (inactive) | 11.6% (inactive) | 17% (active) | 1.4% (inactive) | -10.2% (inactive) | 158% (active) | 101% (active) |
| CCCCOC(=O)CC(CC(=O)OCCCC)(OC(C)=O)C(=O)OCCCC | -0.3% (inactive) | 0.1 | 6.2% (inactive) | 30.4% (inactive) | 2.1% (inactive) | 0.1% (inactive) | 25.9% (inactive) | 62.1% (active) | 26.9% (inactive) |
| CC[C@@H]([C@H](C)O)n1ncn(-c2ccc(N3CCN(c4ccc(OC[C@@H]5CO[C@@](Cn6cncn6)(c6ccc(F)cc6F)C5)cc4)CC3)cc2)c1=O | 51.6% (active) | 8.2 | 1.4% (inactive) | 11.8% (inactive) | 97.9% (active) | 4.8% (inactive) | 77.7% (active) | 83.8% (active) | 24.1% (inactive) |
| CCN(CC)CCOc1ccc(C(O)(Cc2ccc(Cl)cc2)c2ccc(C)cc2)cc1 (centres undefined) | 8.8% (inactive) | 1.9 | 0.1% (inactive) | 101% (active) | 107% (active) | 31.5% (active) | 102% (active) | 122% (active) | 101% (active) |
| O=C(O)Cc1cccc(-c2cc(CCCCCCc3ccc(O[C@H]4O[C@H](CO)[C@@H](O)[C@H](O)[C@@H]4O)c(-c4cccc(CC(=O)O)c4)c3)ccc2O[C@H]2O[C@H](CO)[C@@H](O)[C@H](O)[C@@H]2O)c1 | 0.7% (inactive) | 1.4 | 2.3% (inactive) | -12.7% (inactive) | -29% (inactive) | 9.5% (inactive) | -26.6% (inactive) | -24.6% (inactive) | -14.9% (inactive) |
| CCCCCCCCCCCCCCNCCO | 10.8% (inactive) | 10.6 | -1.5% (inactive) | 62.8% (active) | 103% (active) | 34.8% (active) | 32.6% (inactive) | 121% (active) | 103% (active) |
| CCCCCCCCCCCCCCCCN | 1.3% (inactive) | 1.3 | -2.4% (inactive) | 5% (inactive) | 6.5% (inactive) | 0.9% (inactive) | 5.9% (inactive) | 4.5% (inactive) | -6.6% (inactive) |
| O=C1OC2(c3ccccc31)c1cc(Br)c(O)c(Br)c1Oc1c2cc(Br)c(O)c1Br | -0.8% (inactive) | -2.9 | 0.5% (inactive) | 32.8% (inactive) | -24.2% (inactive) | 17.7% (inactive) | 7.8% (inactive) | 24.1% (inactive) | -5.4% (inactive) |
